A short description of assay [1]: ATG_TAL_CIS: Attagene CIS-FACTORIAL HepG2 Assay for human TAL Basal Promoter (AID 2282966).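 Also: background control endpoint measuring basal TAL promoter reporter mRNA not a specific factor.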 Particulars: HepG2 Attagene cis-factorial TAL promoter reporter; actives raise or lower the signal. The essentials: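 HepG2 cells were transiently transfected with promoter-driven multiplexed reporter units and dosed for 24 h. Reporter mRNA was measured by RT-PCR with capillary electrophoresis fluorescence; bidirectional fits used DMSO as baseline, serving as a background control.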

A short description of assay [2]: ATG_TGFb_CIS: Attagene CIS-FACTORIAL HepG2 Assay for human Transforming Growth Factor (TGF) (AID 2282967). The following applies: HepG2 Attagene CIS TGFb reporter, mRNA transcription; actives raise or lower the signal. The essentials:
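Cells were dosed for 24 hours, after which total RNA was reverse-transcribed and reporter sequences amplified, labeled and sized by capillary electrophoresis. Activity was fitted in both directions against DMSO.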

Assay [3] can be described thus: ATG_VDRE_CIS: Attagene CIS-FACTORIAL HepG2 Assay for human Vitamin D Receptor Element (VDRE) (AID 2282968). Particulars: HepG2 VDRE cis-reporter transcription, actives raise or lower the signal. The procedure, abridged:
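Reporter mRNA induction, quantified by capillary electrophoresis of fluorescently labelled RT-PCR products, was read 24 h after dosing HepG2 cells carrying transiently transfected cis-regulated reporter units; gain or loss relative to DMSO.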

Assay [4] deals with X-box-binding protein 1 (Homo sapiens) (UniProt P17861). Description: ATG_Xbp1_CIS: Attagene CIS-FACTORIAL HepG2 Assay for human X-box Binding Protein 1 (XBP1) (AID 2282972). Particulars: HepG2 XBP1 cis-element reporter, Attagene multiplex; actives raise or lower the signal. The procedure, abridged: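 After a 24-hour chemical exposure of HepG2 cells carrying cis-regulated reporters, reporter mRNA levels are assessed. Quantification uses RT-PCR, 6-FAM labelling and capillary electrophoresis. Gain- or loss-of-signal is fitted against DMSO.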

Assay [5] in a line: ATG_M_19_TRANS: Attagene TRANS-FACTORIAL HepG2 Assay for M19 Transcription Factor (Internal Marker) (AID 2282974; active = hit-call score of the fitted dose curve at least 0.9, where 1 is the maximum). Particulars: HepG2 Attagene TRANS-FACTORIAL M19 internal marker reporter. The essentials: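 Background-control readout: after 24 h chemical exposure of transfected HepG2 carrying GAL4-driven reporter units, RNA was reverse-transcribed, amplified, fluorescently labeled and sized by capillary electrophoresis; gain-of-signal fit against DMSO.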

The target of assay [6] is Estrogen-related receptor gamma (Homo sapiens) (UniProt P62508). Description: ATG_ERRg_TRANS: Attagene TRANS-FACTORIAL HepG2 Assay for human Estrogen-Related Receptor gamma (ERRg) (AID 2282977; active = hit-call score of the fitted dose curve at least 0.9, where 1 is the maximum;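 also: hits increase reporter signal over DMSO so potencies reflect activators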). The following applies: HepG2 Attagene TRANS reporter, ERRg transactivation. The essentials: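 Transfect HepG2 with multiple GAL4-UAS reporter transcription units; dose chemicals 24 h; isolate RNA, reverse-transcribe with oligo(dT), PCR-amplify, label with 6-FAM, digest with HpaI; size fragments by capillary electrophoresis. DMSO serves as negative control.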

Assay [7] addresses Glucocorticoid receptor (Homo sapiens) (UniProt P04150). In words: ATG_GR_TRANS: Attagene TRANS-FACTORIAL HepG2 Assay for human Glucocorticoid Receptor (GR) (AID 2282978; active = hit-call score of the fitted dose curve at least 0.9, where 1 is the maximum;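 also: activators score as hits since higher reporter transcript over DMSO is fitted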). The following applies: HepG2 Attagene TRANS GR reporter, mRNA transcription. The procedure, abridged: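 Readout is reporter transcript from a chimeric GR-Gal4 acting on GAL4-UAS in transfected human HepG2 liver cells after 24 h exposure, quantified by RT-PCR and capillary electrophoresis. Activation fitted upward against DMSO.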

Assay [8] can be described thus: ATG_M_32_TRANS: Attagene TRANS-FACTORIAL HepG2 Assay for M32 Transcription Factor (Internal Marker) (AID 2282984; active = hit-call score of the fitted dose curve at least 0.9, where 1 is the maximum). The following applies: HepG2 Attagene TRANS M32 internal marker reporter. The procedure, abridged:
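Measures reporter mRNA induction in human HepG2 liver cells after 24 h chemical treatment. Transcripts from transiently transfected GAL4-UAS reporter units are amplified, fluorescently labelled and sized by capillary electrophoresis; gain of signal relative to DMSO.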

Assay [9] deals with Nuclear receptor subfamily 4 group A member 2 (Homo sapiens) (UniProt P43354). In words: ATG_NURR1_TRANS: Attagene TRANS-FACTORIAL HepG2 Assay for human Nuclear Receptor Related Protein 1 (NURR1) (AID 2282985; active = hit-call score of the fitted dose curve at least 0.9, where 1 is the maximum). The following applies: HepG2 Attagene TRANS reporter, mRNA readout. The procedure, abridged:
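Transient transfection of HepG2, human liver cells, with multiple GAL4-UAS reporter transcription units. Cells dosed 24 h, RNA isolated, reverse-transcribed, PCR-amplified, FAM-labelled, HpaI-digested, sized by capillary electrophoresis. DMSO served as negative control.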

Assay [10] addresses Transcriptional activator Myb (Homo sapiens) (UniProt P10242). Description: ATG_Myb_CIS: Attagene CIS-FACTORIAL HepG2 Assay for human Myeloblastosis (Myb) Proto-Oncogene Transcription Factor (AID 2282986). The following applies: HepG2 Attagene CIS-FACTORIAL Myb reporter transcription; actives raise or lower the signal. The essentials:
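Reporter mRNA is quantified by RT-PCR and capillary electrophoresis 24 h after dosing HepG2 cells transfected with cis-regulated reporter units, which track endogenous transcription factor activity. Gain and loss of signal are fitted versus DMSO baseline.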

The target in assay [11] is Nuclear respiratory factor 1 (Homo sapiens) (UniProt Q16656). Description: ATG_NRF1_CIS: Attagene CIS-FACTORIAL HepG2 Assay for human Nuclear Respiratory Factor 1 (NRF1) Orphan Gene (AID 2282987). Particulars: HepG2 NRF1 cis-element reporter, Attagene multiplex; actives raise or lower the signal. The procedure, abridged:
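Endogenous NRF1-driven reporter transcription in transfected HepG2 cells after 24 h treatment. Readout: RT-PCR products, 6-FAM labelled and resolved by capillary electrophoresis; changes fitted both directions relative to DMSO.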

Assay [12] is described as follows: ATG_GAL4_TRANS: Attagene TRANS-FACTORIAL HepG2 Assay for GAL4 (Internal Marker) (AID 2282976; active = hit-call score of the fitted dose curve at least 0.9, where 1 is the maximum). Particulars: HepG2 Attagene TRANS GAL4 internal marker reporter. The procedure, abridged:
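HepG2 cells transiently transfected with multiplexed GAL4-UAS reporter constructs were dosed for 24 h. Reporter mRNA was measured by RT-PCR, 6-FAM primer extension, HpaI digestion and capillary electrophoresis, and gain of signal was fitted relative to DMSO.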

For assay [13], the target named is Bile acid receptor (Homo sapiens) (UniProt Q96RI1). In words: ATG_FXR_TRANS: Attagene TRANS-FACTORIAL HepG2 Assay for Farnesoid X Receptor (FXR) (AID 2282979; active = hit-call score of the fitted dose curve at least 0.9, where 1 is the maximum;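 also: hits raise reporter mRNA above DMSO so AC50 marks FXR activation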). The following applies: HepG2 Attagene TRANS FXR-GAL4 reporter transcription. The procedure, abridged:
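HepG2 cells transiently transfected with reporter constructs in which a chimeric FXR-GAL4 protein drives a GAL4-UAS reporter; 24 h compound exposure. Reporter mRNA measured by RT-PCR, FAM labelling, HpaI digestion and capillary electrophoresis; gain-of-signal versus DMSO.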

Assay [14] deals with Oxysterols receptor LXR-alpha (Homo sapiens) (UniProt Q13133). Description: ATG_LXRa_TRANS: Attagene TRANS-FACTORIAL HepG2 Assay for human Liver X Receptor alpha (LXRa) (AID 2282980; active = hit-call score of the fitted dose curve at least 0.9, where 1 is the maximum). Particulars: HepG2 Attagene TRANS reporter, LXRa transactivation. The essentials:
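HepG2 cells were transiently transfected with multiplexed reporter units driven by chimeric LXRa–GAL4 fusion proteins, then dosed for 24 h. Reporter mRNA was quantified by RT-PCR, fluorescent labelling and capillary electrophoresis; gain of signal fitted against DMSO baseline.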

The nature of assay [15]: ATG_M_06_TRANS: Attagene TRANS-FACTORIAL HepG2 Assay for M06 Transcription Factor (Internal Marker) (AID 2282983; active = hit-call score of the fitted dose curve at least 0.9, where 1 is the maximum;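 also: reporter transcript level by RT-PCR then capillary electrophoresis fluorescence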). Particulars: HepG2 Attagene TRANS M06 internal marker reporter. The essentials:
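HepG2 cells transiently transfected with multiplexed GAL4-UAS reporter transcription units; after 24 h compound exposure, reporter mRNA measured by RT-PCR, FAM-labelled primer extension, HpaI digestion and capillary electrophoresis. Gain-of-signal fitted versus DMSO baseline; background control readout.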

In assay [16] the target is Steroid hormone receptor ERR1 (Homo sapiens) (UniProt P11474). In words: ATG_ERRa_TRANS: Attagene TRANS-FACTORIAL HepG2 Assay for human Estrogen-Related Receptor alpha (ERRa) (AID 2282971; active = hit-call score of the fitted dose curve at least 0.9, where 1 is the maximum). Particulars: HepG2 Attagene TRANS reporter, ERRa transactivation. The procedure, abridged: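 HepG2 cells transiently transfected with multiplexed GAL4-UAS reporter units reading chimeric ERRa-Gal4 activity; 24 h compound exposure. Reporter mRNA measured by RT-PCR, 6-FAM labelling, HpaI digest and capillary electrophoresis; gain of signal fitted versus DMSO baseline.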

Assay [17] has as its target Hepatocyte nuclear factor 4-alpha (Homo sapiens) (UniProt P41235). In words: ATG_HNF4a_TRANS: Attagene TRANS-FACTORIAL HepG2 Assay for human Hepatocyte Nuclear Factor 4 alpha (HNF4a) (AID 2282982; active = hit-call score of the fitted dose curve at least 0.9, where 1 is the maximum). The following applies: HepG2 HNF4a transactivation reporter, mRNA readout. The procedure, abridged: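 Readout is fluorescent reporter-transcript fragments resolved by capillary electrophoresis after RT-PCR from HepG2 cells dosed for 24 h. Cells carried transfected GAL4-UAS reporter constructs measuring exogenous NR-GAL4 chimera activity; DMSO served as baseline.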

The target in assay [18] is Nuclear receptor subfamily 1 group I member 3 (Homo sapiens) (UniProt Q14994). In words: ATG_CAR_TRANS: Attagene TRANS-FACTORIAL HepG2 Assay for human Constitutive Androstane Receptor (CAR) (AID 2282969; active = hit-call score of the fitted dose curve at least 0.9, where 1 is the maximum;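 also: activators raise reporter mRNA above DMSO so AC50 marks induction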). Particulars: HepG2 Attagene TRANS-FACTORIAL CAR reporter. The procedure, abridged: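 Readout is reporter mRNA induction, quantified by fluorescent primer extension and capillary electrophoresis after RT-PCR. Cells were HepG2 transiently carrying chimeric NR-Gal4 constructs with GAL4-UAS reporters, treated for 24 h; activity scored upward from DMSO.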

Assay [19] has as its target Estrogen receptor (Homo sapiens) (UniProt P03372). Description: ATG_ERa_TRANS: Attagene TRANS-FACTORIAL HepG2 Assay for human Estrogen Receptor alpha (ERa) (AID 2282970; active = hit-call score of the fitted dose curve at least 0.9, where 1 is the maximum). Particulars: HepG2 Attagene TRANS ERa GAL4 reporter, mRNA. The essentials: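 HepG2 cells transiently transfected with multiplexed GAL4-UAS reporter units; ERa activity read via exogenous chimeric NR-Gal4 protein. After 24 hour compound exposure, reporter mRNA measured by RT-PCR with 6-FAM labelling and capillary electrophoresis; gain-of-signal fitted relative to DMSO.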

Several values for one entry are separate records, joined by “and”; a condition that tells them apart may be missing. Equal entries are not always repeated. Records with an inconclusive call do not appear. A structure can be active in one record and inactive in another. Activity calls are given as the source filed them. The calls were made as follows, unless noted: active = hit-call score of the fitted dose curve at least 0.9, where 1 is the maximum; inactive = score below 0.9.

Chain of X-box-binding protein 1 (Homo sapiens) (P17861 whole entry, looked up): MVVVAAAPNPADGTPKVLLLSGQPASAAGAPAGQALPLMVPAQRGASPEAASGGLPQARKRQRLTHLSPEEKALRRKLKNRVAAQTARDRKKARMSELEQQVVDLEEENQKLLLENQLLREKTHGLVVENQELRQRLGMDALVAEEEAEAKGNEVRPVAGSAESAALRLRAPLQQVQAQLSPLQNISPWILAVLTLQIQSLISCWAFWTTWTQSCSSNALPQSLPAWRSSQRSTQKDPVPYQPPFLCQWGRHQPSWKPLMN
Chain of Nuclear respiratory factor 1 (Homo sapiens) (Q16656 whole entry, looked up): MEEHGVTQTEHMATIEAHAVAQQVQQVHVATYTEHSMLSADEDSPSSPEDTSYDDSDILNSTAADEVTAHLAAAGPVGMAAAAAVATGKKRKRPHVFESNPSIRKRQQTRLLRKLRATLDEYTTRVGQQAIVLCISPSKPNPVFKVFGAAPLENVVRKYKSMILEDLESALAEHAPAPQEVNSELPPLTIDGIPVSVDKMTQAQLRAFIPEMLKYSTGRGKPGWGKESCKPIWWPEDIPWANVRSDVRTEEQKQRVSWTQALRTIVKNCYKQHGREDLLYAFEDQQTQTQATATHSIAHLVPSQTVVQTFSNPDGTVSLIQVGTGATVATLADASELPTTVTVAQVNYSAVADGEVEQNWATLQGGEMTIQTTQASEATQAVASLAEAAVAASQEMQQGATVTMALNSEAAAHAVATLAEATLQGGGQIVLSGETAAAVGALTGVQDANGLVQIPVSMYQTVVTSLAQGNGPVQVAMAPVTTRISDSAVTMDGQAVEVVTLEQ
Chain of Nuclear receptor subfamily 4 group A member 2 (Homo sapiens) (P43354 whole entry, looked up, the tested form may be a part): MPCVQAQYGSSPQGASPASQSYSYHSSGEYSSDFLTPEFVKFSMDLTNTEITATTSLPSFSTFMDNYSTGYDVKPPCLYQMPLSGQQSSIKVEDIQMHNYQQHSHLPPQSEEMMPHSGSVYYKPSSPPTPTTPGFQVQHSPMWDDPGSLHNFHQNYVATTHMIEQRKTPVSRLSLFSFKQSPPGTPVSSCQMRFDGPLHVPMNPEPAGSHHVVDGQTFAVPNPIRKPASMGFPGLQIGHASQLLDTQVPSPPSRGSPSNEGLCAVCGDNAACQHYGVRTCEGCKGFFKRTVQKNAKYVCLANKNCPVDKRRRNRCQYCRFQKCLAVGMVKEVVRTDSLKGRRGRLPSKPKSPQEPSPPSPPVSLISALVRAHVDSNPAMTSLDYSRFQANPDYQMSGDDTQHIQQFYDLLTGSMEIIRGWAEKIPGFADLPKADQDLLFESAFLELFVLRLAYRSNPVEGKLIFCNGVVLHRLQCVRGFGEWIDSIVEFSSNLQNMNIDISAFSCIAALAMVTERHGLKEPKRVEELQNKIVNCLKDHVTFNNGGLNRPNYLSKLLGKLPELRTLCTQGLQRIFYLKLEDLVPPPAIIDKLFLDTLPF
Chain of Transcriptional activator Myb (Homo sapiens) (P10242 whole entry, looked up): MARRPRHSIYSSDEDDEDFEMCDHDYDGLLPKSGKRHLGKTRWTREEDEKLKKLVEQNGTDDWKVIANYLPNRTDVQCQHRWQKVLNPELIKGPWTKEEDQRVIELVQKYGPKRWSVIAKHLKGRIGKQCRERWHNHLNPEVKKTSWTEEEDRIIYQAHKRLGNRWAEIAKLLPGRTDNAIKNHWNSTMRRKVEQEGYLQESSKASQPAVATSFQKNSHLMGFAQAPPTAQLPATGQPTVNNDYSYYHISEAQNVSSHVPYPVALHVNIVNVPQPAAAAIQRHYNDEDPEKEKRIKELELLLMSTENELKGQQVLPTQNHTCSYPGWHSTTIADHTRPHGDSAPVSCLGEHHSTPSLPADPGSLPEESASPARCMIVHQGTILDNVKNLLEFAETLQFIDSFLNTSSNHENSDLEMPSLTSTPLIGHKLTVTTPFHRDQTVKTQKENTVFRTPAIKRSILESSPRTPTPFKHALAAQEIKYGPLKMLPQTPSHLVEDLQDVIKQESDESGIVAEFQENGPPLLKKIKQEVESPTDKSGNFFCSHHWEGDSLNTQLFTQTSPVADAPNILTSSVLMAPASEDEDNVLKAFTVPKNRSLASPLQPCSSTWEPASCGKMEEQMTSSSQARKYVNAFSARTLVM
Chain of Nuclear receptor subfamily 1 group I member 3 (Homo sapiens) (Q14994 whole entry, looked up, the tested form may be a part): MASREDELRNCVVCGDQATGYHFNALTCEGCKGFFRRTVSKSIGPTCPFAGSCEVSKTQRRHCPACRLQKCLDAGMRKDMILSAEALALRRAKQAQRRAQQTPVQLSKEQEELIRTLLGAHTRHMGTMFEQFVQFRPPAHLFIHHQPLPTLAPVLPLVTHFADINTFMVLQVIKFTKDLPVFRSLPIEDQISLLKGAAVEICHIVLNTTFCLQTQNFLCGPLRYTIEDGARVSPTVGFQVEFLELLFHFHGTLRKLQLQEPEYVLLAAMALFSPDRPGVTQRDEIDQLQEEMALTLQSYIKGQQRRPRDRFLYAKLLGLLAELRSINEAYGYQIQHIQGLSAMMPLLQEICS
Chain of Hepatocyte nuclear factor 4-alpha (Homo sapiens) (P41235 whole entry, looked up, the tested form may be a part): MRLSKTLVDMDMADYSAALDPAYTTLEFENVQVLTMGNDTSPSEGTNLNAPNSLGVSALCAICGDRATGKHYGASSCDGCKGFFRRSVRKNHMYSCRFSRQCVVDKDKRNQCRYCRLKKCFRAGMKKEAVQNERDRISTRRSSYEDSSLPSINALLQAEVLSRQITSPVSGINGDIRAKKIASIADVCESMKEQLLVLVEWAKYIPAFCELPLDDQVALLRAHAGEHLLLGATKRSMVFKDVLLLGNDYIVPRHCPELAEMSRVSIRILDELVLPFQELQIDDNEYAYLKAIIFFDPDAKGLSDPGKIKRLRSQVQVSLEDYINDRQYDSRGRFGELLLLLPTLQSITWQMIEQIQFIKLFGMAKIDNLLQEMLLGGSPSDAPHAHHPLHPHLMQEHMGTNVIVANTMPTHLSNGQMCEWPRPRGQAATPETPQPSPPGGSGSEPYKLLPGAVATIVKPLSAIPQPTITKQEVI
Chain of Glucocorticoid receptor (Homo sapiens) (P04150 whole entry, looked up, the tested form may be a part): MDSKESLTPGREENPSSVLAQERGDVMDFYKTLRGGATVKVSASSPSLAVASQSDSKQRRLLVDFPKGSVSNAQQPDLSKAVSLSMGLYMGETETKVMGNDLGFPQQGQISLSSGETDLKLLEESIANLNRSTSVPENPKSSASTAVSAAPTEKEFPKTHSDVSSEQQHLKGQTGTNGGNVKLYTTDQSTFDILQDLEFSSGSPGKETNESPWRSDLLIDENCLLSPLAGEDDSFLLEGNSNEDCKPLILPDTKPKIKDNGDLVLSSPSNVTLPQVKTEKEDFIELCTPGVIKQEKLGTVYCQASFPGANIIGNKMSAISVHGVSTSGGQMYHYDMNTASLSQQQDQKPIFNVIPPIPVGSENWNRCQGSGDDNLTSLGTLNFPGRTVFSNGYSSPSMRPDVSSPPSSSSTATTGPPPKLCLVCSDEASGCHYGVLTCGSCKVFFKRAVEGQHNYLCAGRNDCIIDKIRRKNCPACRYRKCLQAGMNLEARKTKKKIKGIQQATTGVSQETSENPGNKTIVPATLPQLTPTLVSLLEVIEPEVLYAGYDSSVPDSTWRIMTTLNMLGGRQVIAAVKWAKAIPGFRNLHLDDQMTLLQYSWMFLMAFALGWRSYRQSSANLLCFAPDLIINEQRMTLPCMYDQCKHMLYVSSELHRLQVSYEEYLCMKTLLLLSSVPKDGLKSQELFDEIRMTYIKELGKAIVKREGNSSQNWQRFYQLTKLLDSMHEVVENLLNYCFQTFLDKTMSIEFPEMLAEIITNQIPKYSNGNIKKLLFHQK
Chain of Bile acid receptor (Homo sapiens) (Q96RI1 whole entry, looked up, the tested form may be a part): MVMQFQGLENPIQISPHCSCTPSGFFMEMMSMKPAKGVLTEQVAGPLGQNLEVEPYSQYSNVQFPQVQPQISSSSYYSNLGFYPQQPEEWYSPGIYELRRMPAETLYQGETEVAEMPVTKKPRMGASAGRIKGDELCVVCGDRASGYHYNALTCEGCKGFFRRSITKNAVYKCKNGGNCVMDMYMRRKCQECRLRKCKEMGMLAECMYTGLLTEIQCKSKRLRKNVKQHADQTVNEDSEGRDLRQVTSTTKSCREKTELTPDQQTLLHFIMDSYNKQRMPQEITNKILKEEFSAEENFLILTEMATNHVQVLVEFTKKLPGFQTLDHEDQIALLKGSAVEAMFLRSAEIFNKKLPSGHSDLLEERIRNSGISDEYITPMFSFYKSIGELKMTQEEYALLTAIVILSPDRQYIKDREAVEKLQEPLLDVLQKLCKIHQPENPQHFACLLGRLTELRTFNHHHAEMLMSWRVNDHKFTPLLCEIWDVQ
Chain of Estrogen receptor (Homo sapiens) (P03372 whole entry, looked up, the tested form may be a part): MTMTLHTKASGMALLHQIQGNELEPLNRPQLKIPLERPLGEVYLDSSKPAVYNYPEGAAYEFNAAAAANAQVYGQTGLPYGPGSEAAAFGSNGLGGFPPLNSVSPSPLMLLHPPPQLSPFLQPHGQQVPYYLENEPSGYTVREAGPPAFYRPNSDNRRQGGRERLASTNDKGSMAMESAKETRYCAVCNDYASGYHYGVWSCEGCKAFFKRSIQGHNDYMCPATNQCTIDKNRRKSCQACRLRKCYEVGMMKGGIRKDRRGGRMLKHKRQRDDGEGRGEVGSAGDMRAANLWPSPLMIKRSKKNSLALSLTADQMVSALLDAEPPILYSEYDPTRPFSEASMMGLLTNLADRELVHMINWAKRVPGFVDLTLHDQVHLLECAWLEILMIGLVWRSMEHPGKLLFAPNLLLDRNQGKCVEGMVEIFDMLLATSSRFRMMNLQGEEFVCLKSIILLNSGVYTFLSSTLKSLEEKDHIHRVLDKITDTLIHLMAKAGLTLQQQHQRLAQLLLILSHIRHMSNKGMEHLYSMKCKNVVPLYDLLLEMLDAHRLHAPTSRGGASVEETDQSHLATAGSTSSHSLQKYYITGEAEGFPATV

In the case of `Cc1cc2c(cc1C(F)(F)F)N(C(=O)Nc1ccc(Oc3cccnc3C)nc1)CC2`, the result in assay [1], in assay [2], in assay [3], in assay [4], in assay [5] and in assay [6] was inactive. Moreover, the call in assay [7], in assay [8], in [9], in assay [10] and in assay [11] was inactive.
As to `Cc1ncc(CO)c(CO)c1O`, the outcome in assay [1], in assay [2], in assay [3], in assay [4], in [5] and in assay [12] was inactive. Moreover, the call in [13], in assay [14], in [15], in assay [9], in assay [10] and in [11] was inactive.
Turning to `CCCCCCCCCC(=O)O`, the result in assay [1], in [2], in [3], in assay [16], in assay [4] and in assay [5] was inactive. Moreover, the call in assay [12], in [7], in [17], in assay [15], in [8] and in assay [9] was inactive. The outcome in [10] and in assay [11] was inactive. Also, the AC50 in assay [9] was 104 µM (active).
`Oc1ccccc1`: the call in [1], in [2], in assay [18], in [4], in assay [5] and in assay [12] was inactive. Moreover, the outcome in assay [14], in assay [17], in assay [8], in assay [9], in assay [10] and in assay [11] was inactive.
`CCCCOC(=O)CC(CC(=O)OCCCC)(OC(C)=O)C(=O)OCCCC`: the outcome in assay [1], in [2], in [4], in assay [5], in assay [7] and in assay [13] was inactive. Moreover, the compound was called inactive in assay [17], in assay [15], in assay [8], in [9], in assay [10] and in assay [11]. Also, the AC50 in assay [3] is 8 µM (active) and 4.3 µM (active).
As for `Oc1ccc2ccccc2c1`, the compound was called inactive in assay [1], in [2], in assay [3], in assay [4], in assay [5] and in [7]. The compound was classed as inactive in assay [14], in assay [17], in assay [15], in [8], in [10] and in assay [11].
Consider `c1ccc2n[nH]nc2c1`, for which the result in assay [1], in assay [2], in [18], in [4], in [5] and in assay [12] was inactive. Also, the compound was called inactive in assay [7], in assay [14], in assay [15], in assay [9], in assay [10] and in assay [11].
Turning to `CN(C)C(=O)C1(N2CCCCC2)CCN(CC[C@@]2(c3ccc(Cl)c(Cl)c3)CN(C(=O)c3ccccc3)CCO2)CC1`, the call in [1], in assay [2], in [3], in assay [19], in assay [4] and in assay [6] was inactive. For the same compound, the compound was classed as inactive in [7], in assay [13], in assay [14], in [15], in assay [9] and in assay [10]. In [11], the result was inactive.
Turning to `O=c1ccc2ccccc2o1`, the compound was called inactive in assay [1], in assay [2], in assay [19], in assay [4], in assay [12] and in assay [15]. The compound was classed as inactive in [10] and in assay [11].
As for `O=C(O)c1ccccc1C(=O)OCc1ccccc1`, the result in assay [1], in assay [2], in assay [18], in assay [19], in assay [4] and in assay [12] was inactive. In addition, the call in assay [13], in [15], in assay [9], in [10] and in [11] was inactive.

Source of the values: PubChem BioAssay (EPA / NIEHS).
